Test results published in PubChem BioAssay.
Calls of active or inactive are those of the source.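 How the source made its calls, unless noted: active means fluorescence slope higher than the sample average by over 3 SD (cut at about -0.22 in these data, passing the limit was not always enough); inactive means the rest.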

Legend:
[1] = inhibitors of TNFa-induced NFkB p65 translocation, primary screen, imaging, HUVEC, MLSMR starter and 10KST1 sets (AID 438;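 active means inhibition above 20% together with a positive visual image hit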;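 further: compound added about 3h40 before a 20 min TNFalpha stimulation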;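 on inhibition: signal is the nuclear over cytoplasmic p65 intensity ratio per well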); details: HUVEC TNFa-induced p65 nuclear translocation; cell count: measured here: nuclei count (cytotoxicity indicator), at 2.08 µM; inhibition: at 2 µM, stronger effect = higher value, 0% TNFa-plus-vehicle, 100% no-TNFa wells
[2] = inhibitors of mutant huntingtin aggregation, primary screen, imaging, exon1htt(103Q)mCFP cells, high-content imaging (AID 483;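 active means visual image review flags a hit and inhibition of aggregation exceeds 20%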;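 further: compound exposure lasted 3 days before fixation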;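 on nuclei count: percent of the per-plate median nuclei count of sample wells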); details: exon1htt(103Q)mCFP cell line, aggregate imaging, at 2 µM; inhibition of aggregation: stronger effect = higher value; nuclei count: measured here: cell count, toxicity
[3] = inhibitors of E-selectin induction by TNFa, primary screen, imaging, HUVEC, immunofluorescence, MLSMR starter and 10KST1 sets (AID 487;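 active means visually confirmed hit in the image check and inhibition above 20%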;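 on inhibition: signal is fraction of cell area covered by stained E-selectin grains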;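 on nuclei count: 100% = median nuclei count of all wells on the same plate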); details: HUVEC TNFalpha-induced E-selectin immunofluorescence imaging, at 2 µM; inhibition: stronger effect = higher value; nuclei count: measured here: cell number, toxicity
[4] = molecular target: Voltage-gated potassium channel subunit beta-2 (Rattus norvegicus) (UniProt P62483); experiment: KvBeta enzyme negative modulators, primary screen, biochemical, NADPH fluorescence (AID 622); details: recombinant KvBeta, 4-cyanobenzaldehyde reduction, at 10 µM, stronger effect = higher value;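 further: slope of raw intensity against log time taken from 70 to 1610 s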
Chain of Voltage-gated potassium channel subunit beta-2 (Rattus norvegicus) (P62483 whole entry, looked up): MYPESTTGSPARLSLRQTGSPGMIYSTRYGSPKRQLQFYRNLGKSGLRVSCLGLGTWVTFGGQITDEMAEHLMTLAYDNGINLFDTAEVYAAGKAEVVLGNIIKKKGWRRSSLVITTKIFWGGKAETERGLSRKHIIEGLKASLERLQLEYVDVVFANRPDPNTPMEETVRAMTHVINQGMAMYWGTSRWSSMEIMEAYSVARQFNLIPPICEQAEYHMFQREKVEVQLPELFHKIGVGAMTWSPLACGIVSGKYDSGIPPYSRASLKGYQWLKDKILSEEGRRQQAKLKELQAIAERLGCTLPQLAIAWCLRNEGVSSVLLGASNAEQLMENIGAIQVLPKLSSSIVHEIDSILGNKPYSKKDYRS

[5] = molecular target: Voltage-gated potassium channel subunit beta-2 (Rattus norvegicus) (UniProt P62483); experiment: KvBeta positive modulators, primary screen, biochemical, NADPH fluorescence (AID 623;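 active means NADPH fluorescence slope more negative than the mean of all samples by about 3 SD, 99.7% confidence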;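 further: fluorescence intensity change per second fitted from 20 to 320 s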); details: Recombinant KvBeta, NADPH fluorescence decrease slope, 10 min; at 10 µM; stronger effect = lower value
[6] = molecular target: Alpha-2C adrenergic receptor (Homo sapiens) (UniProt P18825); experiment: modulators of alpha2C/GIRK thallium flux, primary screen, cell-based, HEK293 alpha2C/GIRK1/2 (AID 624;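 active means fluorescence slope after compound addition differing from the mean of all screened samples at 99.7% confidence, in either direction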;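 further: slope of fluorescence ratio to pre-addition baseline per second over 15 to 24 s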); details: thallium flux BTC fluorescence, at 10 µM, actives lie on both sides
Chain of Alpha-2C adrenergic receptor (Homo sapiens) (P18825 whole entry, looked up): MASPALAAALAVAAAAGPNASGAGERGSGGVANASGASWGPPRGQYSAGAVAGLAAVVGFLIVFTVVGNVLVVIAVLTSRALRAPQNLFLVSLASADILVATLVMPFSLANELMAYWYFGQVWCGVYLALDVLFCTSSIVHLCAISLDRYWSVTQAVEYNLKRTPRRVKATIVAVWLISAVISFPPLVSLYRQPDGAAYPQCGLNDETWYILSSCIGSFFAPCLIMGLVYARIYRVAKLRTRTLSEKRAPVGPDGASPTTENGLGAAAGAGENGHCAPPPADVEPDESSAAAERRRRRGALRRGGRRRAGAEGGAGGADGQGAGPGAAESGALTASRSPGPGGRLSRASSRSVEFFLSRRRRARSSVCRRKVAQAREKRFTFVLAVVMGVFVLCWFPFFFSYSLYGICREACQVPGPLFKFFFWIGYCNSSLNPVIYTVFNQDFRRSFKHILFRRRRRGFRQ

[7] = inhibitors of Sendai virus-induced IRF3 signaling, primary screen, TLR/RLR signaling modifier project, cell-based, Sendai virus stimulus, luciferase, 10K MLSCN set (AID 602276;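 active means inhibition at or above 50% at 10 µM; inactive means inhibition below 50%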;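 further: firefly luciferase from ISG56 promoter only with Renilla not read in this screen; 0% = Sendai virus plus DMSO and 100% = medium plus DMSO without virus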); details: HEK293 RL24 IRF3 luciferase reporter, at 10 µM, stronger effect = higher value
[8] = inhibitors of poly I:C-induced TLR3 signaling, primary screen, cell-based, poly I:C stimulus, luciferase, 10K MLSCN set (AID 602277;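 active means inhibition of the reporter signal at or above 50%; inactive means inhibition below 50%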); details: HEK293-TLR3 RL24 IRF3 luciferase reporter, at 10 µM, stronger effect = higher value

| SMILES | cell count [1] | inhibition [1] | inhibition of aggregation [2] | nuclei count [2] | inhibition [3] | nuclei count [3] | fluorescence slope [4] | NADPH fluorescence slope [5] | slope [6] | inhibition [7] | inhibition [8] |
| --- | --- | --- | --- | --- | --- | --- | --- | --- | --- | --- | --- |
| CCCN(CCC)CCNS(=O)(=O)c1ccc2c(c1)oc(=O)n2C | 346 | -13.8% (inactive) | -2.5% (inactive) | 77.3% | -106% (inactive) | 119% | -0.427 (inactive) | -3.3e-05 (inactive) | 0.00461 (inactive) | 9.38% (inactive) | 10.9% (inactive) |
| CCCCn1c(SCC(=O)Nc2ccc(OC)cc2)nc2ccc(N3CCOCC3)cc2c1=O | 508 | -0.6% (inactive) | 20.8% (inactive) | 44.4% | -3.4% (inactive) | 103% | -0.407 (inactive) | 6.3e-06 (inactive) | 0.00425 (inactive) | 11.2% (inactive) | 13.1% (inactive) |
| Cc1ccc(N(Cc2ccco2)C(=O)c2cccc(S(=O)(=O)N(C)C)c2)cc1 | 357 | 2.1% (inactive) | 25.6% (inactive) | 103% | 66% (inactive) | 97.5% | -0.393 (inactive) | -4.3e-06 (inactive) | 0.0037 (inactive) | 0.154% (inactive) | 14.9% (inactive) |
| COCCOC(=O)C1=C(C)OC(N)=C(C#N)C1c1ccc2c(c1)OCO2 (centres undefined) | 468 | -0.5% (inactive) | 12.6% (inactive) | 104% | -87.8% (inactive) | 110% | -0.44 (inactive) | -3.9e-05 (inactive) | 0.00523 (inactive) | 5.43% (inactive) | 23.2% (inactive) |
| CC1=C(C(N)=O)C(c2ccccn2)n2nc(-c3ccccc3Cl)nc2N1 (centres undefined) | 588 | -5.4% (inactive) | -14.7% (inactive) | 104% | -11.6% (inactive) | 111% | -0.553 (inactive) | -3.1e-05 (inactive) | 0.0061 (inactive) | -2.04% (inactive) | 17.2% (inactive) |
| CS(=O)(=O)N(CC(=O)Nc1cccc(F)c1)Cc1ccccc1 | 381 | -0.2% (inactive) | 2.5% (inactive) | 107% | -19.3% (inactive) | 106% | -0.467 (inactive) | -3.7e-05 (inactive) | 0.00637 (inactive) | 5.19% (inactive) | 30.7% (inactive) |
| O=C(OCC#CCSc1nnc(-c2ccncc2)o1)c1cccs1 | 513 | 5.2% (inactive) | -4.1% (inactive) | 104% | -19.4% (inactive) | 102% | -0.426 (inactive) | -2e-05 (inactive) | 0.00642 (inactive) | 1.96% (inactive) | 24.8% (inactive) |
| O=C(NCCN1CCOCC1)C1CCC(=O)N1Cc1ccccc1Cl (centres undefined) | 648 | -11.4% (inactive) | 7.5% (inactive) | 92.1% | 6.7% (inactive) | 87.7% | -0.512 (inactive) | 2e-07 (inactive) | 0.00614 (inactive) | 10.4% (inactive) | 21% (inactive) |
| COCc1nnc(NC(=O)c2ccc(NC(C)=O)cc2)s1 | 684 | -12.6% (inactive) | -4.2% (inactive) | 95.9% | -22% (inactive) | 93.1% | -0.527 (inactive) | -3.7e-06 (inactive) | 0.00454 (inactive) | -5.57% (inactive) | -14.7% (inactive) |
